PubChem BioAssay (NCI)
This is part of a sample that, as a whole, favours compounds with a hit. Of some 83,000 tested, about 20% had one in any assay.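 Single-dose data. Exposure time 48 hours. Values below 10 considered active.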 Unmarked numbers belong to inactive results. Activity calls are given as the source filed them.

System: U251 CNS
Assay: NCI-60 one-dose screen, 48 h (100 = growth as untreated, 0 = no growth, -100 = all killed)
Details: 10 µM unless noted
Procedure: Growth inhibition of the U251 human tumor cell line is measured as a screen for anti-cancer activity. Cells are grown in 96 well plates and exposed to the test compound for 48 hours. Compounds are tested at a single concentration, which is 10^-5 M for most compounds. The reported endpoint is percent growth (GI% or GIPRCNT), where numbers from 0 - 100% represent growth inhibition, and numbers from -100% - 0 represent cell death. For example, a value of 40 represents 60% growth inhibition. A value of 0 means no net growth occurred over the course of the experiment. A value of -40 indicates 40% of cells at the beginning of the experiment died by the end of the experiment. A value of -100 means all cells are dead at the end of the experiment.
NCI-60 Human Tumor Cell Lines Screen was performed using the standard one-dose NCI protocol, which is described in more detail at https://dtp.cancer.gov/discovery_development/nci-60/default.htm.
Compounds with GIPRCNT values below 10 were considered active. Activity score was based on GIPRCNT using the following formula: […]
Score is 0 for GIPRCNT values of 100 or above, 50 for GIPRCNT values of 0, and 100 for GIPRCNT values of -100.

Question: For `COC1OC(C(COC(C)=O)OC(C)=O)C(OC(C)=O)C(OC(C)=O)C1OC(C)=O` (stereo not given), which growth is on record?
Answer: 101%

Question: Which growth does the source give for `C1=NCCc2ccccc21` here?
Answer: 92.9%

Question: `CC(=O)N=c1ccc2nc3c(cc(N)c4ccccc43)oc-2c1` was tested. Which growth did it give?
Answer: -73.7% (active)

Question: Which growth does the source give for `C=CCC(OC(C)=O)c1ccc(OC)c(OC)c1` (stereo not given) here?
Answer: 101%

Question: With `O=[N+]([O-])c1ccc2[nH]c(=S)n(/C=C(/c3ccc(Cl)cc3Cl)S(=O)(=O)Cc3ccc(Cl)cc3Cl)c2c1` as the compound, how does the growth read?
Answer: 98.1%

Question: `S=C(NCc1ccccc1)N1CCC(CCCC2CCN(C(=S)NCc3ccccc3)CC2)CC1` was tested. Which growth did it give?
Answer: 98.3%

Question: Which growth does the source give for `CC(C)OCC(CCl)OC(=O)Nc1ccccc1` (stereo not given) here?
Answer: 97.2%

Question: How did the growth turn out when `O=C(O)Cc1cccc2ccccc12` was run?
Answer: 95.1%

Question: Which growth does the source give for `COc1ccc(-c2csc(NC(=O)Nc3nc(-c4ccc(OC)cc4)cs3)n2)cc1` here?
Answer: 79.5%

Question: With `CC(C)C1CCC(C)C(O)C1` (stereo not given) as the compound, how does the growth read?
Answer: 89%

Question: With `CCCCOC(=O)c1ccccc1O` as the compound, how does the growth read?
Answer: 100%

Question: Which growth does the source give for `N=C(N)c1nn(C2OC(CO)C(O)C2O)c2nc[nH]c(=O)c12` (stereo not given) here?
Answer: 16%

Question: For `CCOC(=O)CNC(=O)Sc1ccc(C(C)(C)C)cc1`, which growth is on record?
Answer: 83.5%

Question: Which growth does the source give for `CCCCCCCCCCCCSC1=C(Cl)C(=O)C(OC)=C(OC)C1=O` here?
Answer: 26%

Question: Which growth does the source give for `CC(=O)OC/C(C)=C\CC(C)COC(C)=O` (stereo not given) here?
Answer: 101%

Question: `OC(CCN1CCCCC1)(c1ccccc1)c1ccccc1` was tested. Which growth did it give?
Answer: 100%

Question: How did the growth turn out when `CCOC(=O)CO` was run?
Answer: 110%

Question: With `CCCOCc1cn[nH]n1` as the compound, how does the growth read?
Answer: 96.1%

Question: Which growth does the source give for `CCCCCCCCCCCCCC/C=C\C(CC(=O)O)C(=O)O` (stereo not given) here?
Answer: 107%

Question: For `C=C1C(=O)C2CCN1CC2`, which growth is on record?
Answer: 100%

Question: How did the growth turn out when `Nc1ccc2ccccc2c1-c1c(N)ccc2ccccc12` was run?
Answer: 21.5%

Question: Which growth does the source give for `COc1ccc(Br)c2c1C(=O)CC2` here?
Answer: 107%

Question: For `CSCCC(NC(=O)C(Cl)Cl)C(=O)O` (stereo not given), which growth is on record?
Answer: 90.9%

Question: How did the growth turn out when `BrCc1cccc(C[P+](c2ccccc2)(c2ccccc2)c2ccccc2)c1` was run?
Answer: 19.4%

Question: With `CC(=O)OCC1CCC(COC(C)=O)CC1` (stereo not given) as the compound, how does the growth read?
Answer: 105%

Question: With `O=Cc1ccc(Cl)c(Cl)c1` as the compound, how does the growth read?
Answer: 104%

Question: How did the growth turn out when `Cc1ccc(C2CCCCC2)cc1Br` was run?
Answer: 88.1%

Question: `OCCc1ccc(Cl)cc1` was tested. Which growth did it give?
Answer: 92.3%

Question: With `CC(=O)NCNC(C)=O` as the compound, how does the growth read?
Answer: 103%

Question: With `CN(C)c1ccc2c(N(C)C)cc(N(C)C)nc2c1` as the compound, how does the growth read?
Answer: 90.8%

Question: Which growth does the source give for `CCOC(=O)c1ccc(C(C)(C)C)cc1` here?
Answer: 97.5%

Question: How did the growth turn out when `CCCCCCCCCc1ccc(OC(C)=O)cc1` was run?
Answer: 97.9%

Question: `O=C(O)CC1=CCCCC1` was tested. Which growth did it give?
Answer: 105%

Question: With `CNc1ccccc1C(N)=O` as the compound, how does the growth read?
Answer: 92.8%

Question: Which growth does the source give for `CCc1ccccc1C(=O)N(CC)CC` here?
Answer: 103%

Question: `O=C1CSc2ccccc2N1` was tested. Which growth did it give?
Answer: 96.7%

Question: `COc1nc(Nc2cccc(C(F)(F)F)c2)nc(OC)n1` was tested. Which growth did it give?
Answer: 89.4%

Question: With `NC(=O)c1cc2c3ccccc3ccn2c1-c1ccccc1` as the compound, how does the growth read?
Answer: 16.1%

Question: For `CN(C)Cc1ccccn1`, which growth is on record?
Answer: 99.4%

Question: With `CCC(=O)C1C(=O)c2ccccc2C1=O` as the compound, how does the growth read?
Answer: 105%
